The record followed here is PubChem BioAssay.

The source made the active and inactive calls. Unless noted, how the calls were made is not given here.

Test [1] has as its system Wnt5a (protein binding on small-molecule microarray). As to the kind of experiment: Wnt5a binders on small-molecule microarray, primary screen, biophysical, 635/667 nm fluorescence (AID 1142).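 Further: fluorescence read at 667 nm with signal to noise per printed feature.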 The settings on record: 635 nm fluorescence, higher = more signal.
Test [2] can be described thus: cell viability in Huh7 cells, primary screen, cytotoxicity control for HCV replication inhibitor project, CellTiter-Glo luminescence, basal, 48 h (AID 1143).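 Further: Huh7 hepatoma cells carrying a hepatitis C replication reporter with no stimulus; test concentration not given here.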 The settings on record: Huh7 HCV replicon, higher = more signal, called active from +8 up or from −8 down. On the technique in general: Cellular ATP, detected with luciferase, serves as a proxy for viable cell number.

A short description of test [3]: P. aeruginosa biofilm formation inhibitors, primary screen, PAO1 strain, BacTiter-Glo luminescence, LB-PBS (AID 1144). The following applies: 12 h, higher = more signal.
The nature of test [4]: CREB reporter modulators without forskolin, primary screen, cell-based, PC12, CRE-LacZ reporter, unstimulated (AID 1145). The following applies: no forskolin, luminescence, 4.5 h, higher = more signal, called active from +8 up or from −8 down.
The nature of test [5]: CREB reporter modulators under forskolin, primary screen, cell-based, PC12, CRE-LacZ reporter, forskolin-stimulated (AID 1146).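 Further: PC12 cells with 6xCRE LacZ reporter stimulated by forskolin 10 µM; beta-galactosidase reporter signal reflecting CREB driven transcription.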 The following applies: luminescence, 4.5 h, higher = more signal, called active from +8 up or from −8 down.
Test [6] addresses Streptavidin (Streptomyces avidinii) (UniProt P22629). Nature of the test: streptavidin binders on small-molecule microarray, primary screen, artefact control for SMM compound annotation, biophysical, 635/667 nm fluorescence (AID 1147).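 Further: signal reflects streptavidin binding to arrayed compounds as a control protein.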 The settings on record: streptavidin binding, higher = more signal.
A short description of test [7]: small-molecule binders of probe aInhba, primary screen, biochemical, small-molecule microarray, 635/667 nm fluorescence (AID 1148).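 Further: score merges 667nm spot fluorescence with signal-to-noise for antibody binding to printed compounds.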 The settings on record: higher = more signal.
Test [8] addresses Torsin-1A (Homo sapiens) (UniProt O14656). Nature of the test: torsin A binders from cell lysate, primary screen, small-molecule microarray, wild-type, 635/667 nm (AID 1149). The settings on record: COS7 hTOR1A-WT lysate, 635 nm fluorescence, higher = more signal.
Test [9] shares this target. As to the kind of experiment: small-molecule binders of mutant TOR1A in lysate, primary screen, cell lysate, small-molecule microarray, COS7 lysate, 635/667 nm fluorescence (AID 1150).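 Further: score pools 667 nm emission and signal to noise measuring lysate protein binding.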 The settings on record: COS7 hTOR1A mutant lysate, 635 nm fluorescence, higher = more signal.
Test [10] deals with Sonic hedgehog protein (Shh). Nature of the test: small-molecule binders of Shh protein, primary screen, biochemical, small-molecule microarray, 635/667 nm fluorescence (AID 1151).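 Further: Shh protein binding to compounds spotted on small-molecule microarray slides; score combines spot fluorescence intensity with signal-to-noise across triplicate slides.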 The settings on record: small-molecule microarray binding, 635 nm fluorescence; higher = more signal.

Chain of Torsin-1A (Homo sapiens) (O14656 whole entry, looked up): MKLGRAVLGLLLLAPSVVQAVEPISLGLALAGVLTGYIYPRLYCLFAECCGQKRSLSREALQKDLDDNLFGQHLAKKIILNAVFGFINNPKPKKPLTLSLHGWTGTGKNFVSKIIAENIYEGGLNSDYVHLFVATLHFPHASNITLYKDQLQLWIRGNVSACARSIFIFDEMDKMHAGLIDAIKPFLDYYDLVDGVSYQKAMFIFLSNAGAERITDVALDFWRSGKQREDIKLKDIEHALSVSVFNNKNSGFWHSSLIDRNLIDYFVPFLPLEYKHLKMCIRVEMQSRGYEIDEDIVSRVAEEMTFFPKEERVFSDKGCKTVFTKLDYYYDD
Chain of Streptavidin (Streptomyces avidinii) (P22629 whole entry, looked up): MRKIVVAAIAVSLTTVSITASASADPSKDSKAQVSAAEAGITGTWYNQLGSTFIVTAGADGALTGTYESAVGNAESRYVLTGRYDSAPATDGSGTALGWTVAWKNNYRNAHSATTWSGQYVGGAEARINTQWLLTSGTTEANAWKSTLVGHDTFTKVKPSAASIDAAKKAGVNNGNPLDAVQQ

With `CCOC(=O)C[C@H]1[C@H](OC(=O)Cc2ccc3c(c2)OCO3)[C@@H](NC(=O)c2ccc(-c3ccccc3)cc2)c2cc(OCCCO)ccc2N1C(=O)c1ccccc1`, the composite z-score in [1] turned out to be 0.0105; in test [6] it was 0.0534; in test [7] it was 0.0906; with Torsin-1A (Homo sapiens) [8], 0.328; with Torsin-1A (Homo sapiens) [9], 0.132; in test [10], 0.358. Also, the z-score was -0.299 (inactive) in test [2], -1.24 (inactive) in test [3], 3.12 (inactive) in [4] and -1.27 (inactive) in test [5].
`C[C@]1(C(=O)NCc2ccccc2)c2ccccc2C(=O)N(Cc2ccc(OC(F)(F)F)cc2)[C@H]1c1ccc(CO)cc1`: the composite z-score in test [1] is 0.272; in test [6] it was -0.232; in test [7], -0.0719; with Torsin-1A (Homo sapiens) [8] it was -0.0977; in the test with Torsin-1A (Homo sapiens) [9], 0.223; in test [10], -0.135. Further, the z-score is -3.15 (inactive) in test [2], -0.808 (inactive) in test [3], 0.414 (inactive) in [4] and -0.958 (inactive) in test [5].
Consider `O=C1C2C=CC(C(O)c3ccc(F)cc3)N(Nc3ccccc3)C2C(=O)N1c1ccccc1` (stereo not given), for which the composite z-score in test [1] is 0.137; in test [6] it was 0.0517; in test [7] it was 0.212; with Torsin-1A (Homo sapiens) [8] it was 0.171; with Torsin-1A (Homo sapiens) [9], -0.27; in [10], -0.61. Further, the z-score in test [2] was 0.633 (inactive); in [3], -0.686 (inactive); in test [4], -0.522 (inactive); in [5], -0.49 (inactive).
With `COc1ccc(CCN2C(=O)[C@@]3(Cc4ccccc42)c2ccccc2C(=O)N(Cc2ccccc2Cl)[C@H]3c2ccc(CO)cc2)cc1`, the composite z-score in [1] was -0.0887; in [6], -0.343; in test [7], -0.0403; with Torsin-1A (Homo sapiens) [8] it was -0.921; with Torsin-1A (Homo sapiens) [9] it was -0.77; in test [10] it was -0.801. Also, the z-score in test [2] is -1.7 (inactive); in test [3], -0.456 (inactive); in test [4], 0.558 (inactive); in [5], 0.131 (inactive).
As for `O=C1N(CCS(=O)(=O)c2ccccc2)c2ccccc2C[C@@]12COC(c1ccc(OCCCO)cc1)=N2`, the composite z-score in [1] stood at 0.576; in test [6], 0.906; in [7], 0.362; with Torsin-1A (Homo sapiens) [8], 0.784; with Torsin-1A (Homo sapiens) [9], 0.967; in [10], 0.534. The z-score in test [2] was -1.46 (inactive); in test [3], 0.261 (inactive); in test [4], 0.218 (inactive); in test [5] it was -0.151 (inactive).
As for `[N-]=[N+]=Nc1ccccc1[C@H]1OC(c2ccc(OCCCO)cc2)=N[C@@]1(CCS(=O)(=O)c1ccccc1)C(=O)O`, the composite z-score in test [1] is 0.296; in test [6], 0.433; in test [7] it was 0.0516; in the test with Torsin-1A (Homo sapiens) [8], -0.363; with Torsin-1A (Homo sapiens) [9] it was 1.13; in test [10] it was -0.721. For the same molecule, the z-score in test [2] is -1.06 (inactive); in test [3], 0.713 (inactive); in test [4] it was 1.29 (inactive); in test [5], -0.197 (inactive).
In the case of `CC(C)NC(=O)[C@@]1(Cc2ccccc2I)c2ccccc2C(=O)N(Cc2ccccc2)[C@H]1c1ccc(CO)cc1`, the composite z-score in test [1] is 0.107; in test [6], 0.0632; in [7], 0.817; with Torsin-1A (Homo sapiens) [8], 0.484; with Torsin-1A (Homo sapiens) [9], -0.181; in test [10], 1.39. The z-score in [2] is -2.05 (inactive); in test [3] it was -0.549 (inactive); in [4], -0.231 (inactive); in test [5], 0.0359 (inactive).
For `C[C@]1(C(=O)NCc2ccccc2)c2ccccc2C(=O)N(Cc2cc(F)cc(C(F)(F)F)c2)[C@H]1c1ccc(CO)cc1`, the composite z-score in [1] is -0.0261; in [6], -0.859; in test [7] it was 0.13; with Torsin-1A (Homo sapiens) [8], -0.956; with Torsin-1A (Homo sapiens) [9] it was -1.47; in [10], -0.436. The z-score in test [2] is -1.8 (inactive); in test [3] it was -0.255 (inactive); in test [4], 0.0909 (inactive); in [5] it was -0.323 (inactive).
Turning to `COc1ccccc1CN1C(=O)c2ccccc2[C@@H](C(=O)NCCN2CCOCC2)[C@@H]1c1ccc(CO)cc1`, the composite z-score in test [1] is 0.274; in test [6], 0.156; in [7], -0.13; with Torsin-1A (Homo sapiens) [8], 0.52; with Torsin-1A (Homo sapiens) [9], 0.767; in test [10], 0.197. For the same molecule, the z-score in test [2] was -0.916 (inactive); in [3], -1.04 (inactive); in test [4], 0.001 (inactive); in test [5] it was -1.09 (inactive).
Consider `COCCOC(=O)N1C(=O)[C@@]2(c3cc(C#CCC(C(=O)OC)C(=O)OC)ccc31)[C@H](c1ccccc1OCCO)N1[C@H](c3ccccc3)[C@H](c3ccccc3)OC(=O)[C@H]1[C@@H]2C(N)=O`, for which the composite z-score in test [1] is 0.53; in test [6], 0.0558; in [7], 0.137; with Torsin-1A (Homo sapiens) [8], 0.402; in the test with Torsin-1A (Homo sapiens) [9], 0.689; in test [10], 1.52. Further, the z-score in test [2] is -3.11 (inactive); in test [3], 0.451 (inactive); in test [4] it was 1.16 (inactive); in test [5], 2.17 (inactive).
Turning to `CCCNC(=O)[C@@]1(c2ccc([N+](=O)[O-])cc2)CC(=O)N(CC23CC4CC(CC(C4)C2)C3)[C@@H]1c1ccc(CO)cc1`, the composite z-score in test [1] was 0.4; in [6], -0.204; in test [7] it was -0.272; with Torsin-1A (Homo sapiens) [8], 0.0865; with Torsin-1A (Homo sapiens) [9] it was 0.319; in test [10] it was 0.34. Also, the z-score in test [2] is -5.17 (inactive); in test [3], -0.293 (inactive); in test [4], 0.531 (inactive); in test [5] it was -0.312 (inactive).
As for `C=C(COC)C(=O)CC[C@H](OC(C)=O)c1cccc(OCCO)c1`, the composite z-score was 0.145 in test [1]; -1.1 in test [6]; -0.142 in test [7]; 0.315 in the test with Torsin-1A (Homo sapiens) [8]; 0.142 with Torsin-1A (Homo sapiens) [9]; 0.9 in test [10]. In addition, the z-score in test [2] is -3.15 (inactive); in test [3], 0.198 (inactive); in [4], 0.942 (inactive); in test [5], 0.203 (inactive).
Turning to `CCOC(=O)C[C@H]1[C@H](OC(=O)c2ccc(-c3ccccc3)cc2)[C@@H](NC(=O)c2ccc(-c3ccccc3)cc2)c2cc(OCCCO)ccc2N1C(=O)Cc1ccc(OC)cc1`, the composite z-score in test [1] is 0.0386; in test [6], 0.745; in test [7], 0.0301; with Torsin-1A (Homo sapiens) [8] it was -0.205; in the test with Torsin-1A (Homo sapiens) [9], 0.119; in [10], -0.195. The z-score in test [2] was -0.477 (inactive); in test [3], -0.402 (inactive); in [4], -0.448 (inactive); in test [5] it was -0.494 (inactive).
As for `CCCC[C@H]1OB(O)C[C@H]2C1=C(C)C[C@H]1C(=O)N(Cc3ccccc3)C(=O)[C@H]12`, the composite z-score in test [1] was 0.34; in test [6], -0.0276; in test [7], -0.122; with Torsin-1A (Homo sapiens) [8], 0.358; with Torsin-1A (Homo sapiens) [9], 0.528; in test [10], 1.01. In addition, the z-score in [2] is 0.342 (inactive); in [3], 0.464 (inactive); in test [4], -0.23 (inactive); in test [5] it was -0.155 (inactive).
